Here are results for 27 compounds from PubChem BioAssay (EPA / NIEHS).

The target in assay [1] is Transcription factor E2F1 (Homo sapiens) (UniProt Q01094). The experiment in a line: ATG_E2F_CIS: Attagene CIS-FACTORIAL HepG2 Assay for human E2F Transcription Factor 1 (AID 2282935). The following applies: HepG2 Attagene cis-reporter, E2F reporter RNA transcripts; actives raise or lower the signal. In outline: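 Total RNA from 24 h-treated, reporter-transfected HepG2 cells undergoes DNase I treatment, oligo(dT) reverse transcription, PCR and 6-FAM primer extension before capillary electrophoresis.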

Assay [2] in a line: ATG_E_Box_CIS: Attagene CIS-FACTORIAL HepG2 Assay for human Enhancer Box (E-box) (AID 2282936). As to conditions: HepG2 E-box cis-reporter transcription, actives raise or lower the signal. The essentials: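 DMSO served as negative control and baseline for bidirectional fitting. Human hepatoma HepG2 cells, transiently transfected with cis-reporter constructs, were dosed 24 h; reporter mRNA read by RT-PCR and capillary electrophoresis.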

A short description of assay [3]: ATG_M_61_CIS: Attagene CIS-FACTORIAL HepG2 Assay for M61 Transcription Factor (Internal Marker) (AID 2282937). As to conditions: HepG2 Attagene CIS-FACTORIAL M61 internal marker reporter; actives raise or lower the signal. In outline:
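Readout: fluorescent reporter mRNA fragments resolved by capillary electrophoresis after RT-PCR. Transiently transfected human HepG2 cells carried MRTU constructs reporting endogenous TF activity; 24 h chemical exposure; gain or loss of signal fitted relative to DMSO.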

A short description of assay [4]: ATG_EGR_CIS: Attagene CIS-FACTORIAL HepG2 Assay for human Early Growth Response 1 (EGR1) (AID 2282938). As to conditions: HepG2 Attagene CIS-FACTORIAL EGR reporter mRNA; actives raise or lower the signal. In outline: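 Read-out: fluorescent reporter-mRNA fragments resolved by capillary electrophoresis after RT-PCR, 24 h post-dose in transiently transfected HepG2. Endogenous transcription-factor activity reported via cis-element-regulated reporter units; gain or loss fitted relative to DMSO.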

Assay [5] can be described thus: ATG_ERE_CIS: Attagene CIS-FACTORIAL HepG2 Assay for Estrogen Response Element (ERE) (AID 2282940). As to conditions: HepG2 ERE cis-reporter, Attagene RNA transcript; actives raise or lower the signal. In outline: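 Readout: reporter mRNA induction by RT-PCR, FAM-labelled primer extension, HpaI digestion and capillary electrophoresis, 24 h after dosing transfected HepG2 cells. Endogenous transcription factors act on cis-element-regulated reporters. Gain or loss fitted against DMSO.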

Assay [6] can be described thus: ATG_Ets_CIS: Attagene CIS-FACTORIAL HepG2 Assay for human Erythroblast Transformation Specific (ETS) (AID 2282941). As to conditions: HepG2 ETS cis-reporter transcription, actives raise or lower the signal. In outline: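 HepG2 cells transiently transfected with cis-promoter reporter transcription units were dosed for 24 h; reporter mRNA was measured by RT-PCR, 6-FAM primer extension, HpaI digestion and capillary electrophoresis, with bidirectional fitting against DMSO baseline.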

The target in assay [7] is Hepatocyte nuclear factor 3-beta (Homo sapiens) (UniProt Q9Y261). The experiment in a line: ATG_FoxA2_CIS: Attagene CIS-FACTORIAL HepG2 Assay for human Forkhead box A2 (FOXA2) (AID 2282942). As to conditions: HepG2 cis-reporter transcription factor activity, 24 h; actives raise or lower the signal. In outline: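 Readout: fluorescent reporter transcripts resolved by capillary electrophoresis after RT-PCR. Transiently transfected HepG2, 24 h compound exposure, endogenous TF activity at cis promoter elements. Gain or loss of signal fitted relative to DMSO.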

Assay [8] can be described thus: ATG_FoxO_CIS: Attagene CIS-FACTORIAL HepG2 Assay for human Forkhead box O (FoxO) (AID 2282943). As to conditions: HepG2 Attagene cis-reporter, FoxO element, mRNA; actives raise or lower the signal. The essentials: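 Endogenous transcription factor activity read from multiplexed cis-promoter reporter transcripts in transiently transfected HepG2, 24 h after dosing. Reporter RNA measured via RT-PCR plus capillary electrophoresis of FAM-labeled products; gain or loss relative to DMSO.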

Assay [9] in a line: ATG_GATA_CIS: Attagene CIS-FACTORIAL HepG2 Assay for human GATA Binding Protein (AID 2282944). As to conditions: HepG2 GATA cis-element reporter, Attagene multiplex mRNA; actives raise or lower the signal. In outline: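 Read-out: fluorescent reporter mRNA fragments resolved by capillary electrophoresis after RT-PCR. Human liver HepG2 cells carried transiently transfected cis-regulated reporter constructs; chemicals incubated 24 h; gain or loss of signal fitted relative to DMSO.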

Assay [10] in a line: ATG_M_19_CIS: Attagene CIS-FACTORIAL HepG2 Assay for M19 Transcription Factor (Internal Marker) (AID 2282939). The following applies: HepG2 Attagene CIS-FACTORIAL M19 internal marker reporter; actives raise or lower the signal. The essentials:
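Readout: fluorescent reporter-transcript fragments by capillary electrophoresis after RT-PCR. Human HepG2 liver cells carried transfected MRTU constructs reporting endogenous transcription-factor activity; exposure 24 h. Gain or loss of signal fitted relative to DMSO.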

Active and inactive are the calls of the source. The calls were made as follows: active = hit-call score of the fitted dose curve at least 0.9, where 1 is the maximum; inactive = score below 0.9.

Chain of Hepatocyte nuclear factor 3-beta (Homo sapiens) (Q9Y261 whole entry, looked up): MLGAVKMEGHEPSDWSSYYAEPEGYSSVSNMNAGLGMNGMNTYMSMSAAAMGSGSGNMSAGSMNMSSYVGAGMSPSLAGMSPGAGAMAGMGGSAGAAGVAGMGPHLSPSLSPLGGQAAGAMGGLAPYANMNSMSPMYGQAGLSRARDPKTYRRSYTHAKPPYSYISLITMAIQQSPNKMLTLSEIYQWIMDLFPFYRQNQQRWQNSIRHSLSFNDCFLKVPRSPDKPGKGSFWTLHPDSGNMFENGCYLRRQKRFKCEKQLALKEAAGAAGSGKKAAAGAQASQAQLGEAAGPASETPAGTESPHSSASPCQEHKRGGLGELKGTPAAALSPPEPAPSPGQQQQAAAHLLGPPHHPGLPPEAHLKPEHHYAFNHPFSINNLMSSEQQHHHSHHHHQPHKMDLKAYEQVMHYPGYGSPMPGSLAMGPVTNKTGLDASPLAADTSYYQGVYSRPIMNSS
Chain of Transcription factor E2F1 (Homo sapiens) (Q01094 whole entry, looked up): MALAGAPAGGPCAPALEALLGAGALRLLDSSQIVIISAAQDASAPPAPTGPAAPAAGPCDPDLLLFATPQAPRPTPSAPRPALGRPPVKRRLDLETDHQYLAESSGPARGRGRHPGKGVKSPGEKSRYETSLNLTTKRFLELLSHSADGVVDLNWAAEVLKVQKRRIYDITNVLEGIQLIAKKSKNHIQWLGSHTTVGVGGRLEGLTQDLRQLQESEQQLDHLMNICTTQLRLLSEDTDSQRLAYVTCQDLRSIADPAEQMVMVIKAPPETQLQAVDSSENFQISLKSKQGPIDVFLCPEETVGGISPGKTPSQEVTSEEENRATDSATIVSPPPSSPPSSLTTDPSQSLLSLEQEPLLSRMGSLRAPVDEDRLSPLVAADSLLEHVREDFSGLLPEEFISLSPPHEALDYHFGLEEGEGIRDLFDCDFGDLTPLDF

With `CC1(C)[C@H](C=C(Cl)Cl)[C@H]1C(=O)OCc1cccc(Oc2ccccc2)c1`, the compound was classed as inactive in [1], in [2], in [3], in assay [4], in assay [5] and in assay [6]. Also, the result in [7], in assay [8] and in assay [9] was inactive.
For `CCc1cccc(O)c1`, the compound was classed as inactive in [1], in assay [2], in [3], in assay [4], in [5] and in assay [6]. Moreover, the call in [7], in assay [8] and in assay [9] was inactive.
`CCOC(=O)CC1(C)OCC(C)O1` (stereo not given): the outcome in [1], in assay [2], in assay [4], in [10], in assay [5] and in assay [6] was inactive. Also, the call in assay [7] and in assay [8] was inactive.
Consider `Nc1cc([N+](=O)[O-])ccc1C(=O)O`, for which the compound was classed as inactive in assay [1], in assay [2], in assay [4], in assay [10], in assay [5] and in assay [6]. The result in [7] and in assay [8] was inactive.
With `CN(C)c1ccc(C=O)cc1`, the compound was called inactive in [1], in assay [2], in assay [3], in assay [4], in assay [5] and in [6]. Moreover, the outcome in assay [7], in assay [8] and in assay [9] was inactive.
In the case of `[Cl][Dy]([Cl])[Cl]`, the call in assay [1], in [2], in [3], in assay [4], in [5] and in assay [6] was inactive. For the same compound, the call in [7], in assay [8] and in assay [9] was inactive.
With `CCCCCCCC1CCCC1=O` (stereo not given), the result in [1], in [2], in assay [3], in assay [4], in [5] and in assay [6] was inactive. Also, the outcome in [7], in assay [8] and in assay [9] was inactive.
As for `CC(=O)CC(C)(C)C1CCCCC1`, the compound was called inactive in [1], in assay [2], in assay [3], in assay [4], in assay [5] and in [6]. The compound was classed as inactive in [7] and in assay [8].
Consider `CC12CCC(C1)C(C)(C)C2O` (stereo not given), for which the result in [1], in assay [2], in assay [4], in assay [10], in [5] and in [6] was inactive. The compound was classed as inactive in assay [7] and in assay [8].
Broadly, the AC50 is the midpoint of the concentration-response curve, whichever way the signal moves. For the compound `CCC=C(C)C=O`, the compound was called inactive in [1], in assay [2], in assay [3], in assay [4], in assay [10] and in [6]. Also, the compound was classed as inactive in [8] and in assay [9]. For the same compound, the AC50 in assay [5] was 27.4 µM (active).
For the compound `C[N+](C)(C)CCO`, the result in [1], in [2], in [4], in assay [10], in [5] and in assay [6] was inactive. In addition, the outcome in assay [7] and in [8] was inactive.
`CC(C)COC(=O)c1ccccc1`: the outcome in [1], in assay [2], in assay [3], in [4], in assay [5] and in assay [6] was inactive. Further, the outcome in [7] and in assay [8] was inactive.
For `CC(=O)N(C)C`, the compound was classed as inactive in assay [1], in assay [2], in [3], in [4], in assay [5] and in assay [6]. Moreover, the compound was classed as inactive in assay [7], in [8] and in assay [9].
As to `COc1ccc(C(C)=O)cc1`, the outcome in [1], in assay [2], in [3], in assay [4], in [5] and in [6] was inactive. Besides, the result in assay [7], in assay [8] and in assay [9] was inactive.
With `CC(C)C(=O)OCC=Cc1ccccc1`, the call in [1], in [2], in [3], in [4], in assay [5] and in assay [6] was inactive. The compound was classed as inactive in assay [7], in [8] and in [9].
As for `NC(=O)c1cnccn1`, the compound was called inactive in [1], in assay [2], in assay [4], in assay [10], in assay [5] and in assay [6]. Moreover, the outcome in assay [7], in [8] and in [9] was inactive.
As for `C=C1CC/C=C(\C)CC[C@@H]2[C@@H]1CC2(C)C`, the call in [1], in assay [3], in assay [4], in assay [6], in [7] and in assay [8] was inactive. The compound was called inactive in [9]. The AC50 in assay [2] was 94.9 µM (active); in [5], 33.8 µM (active).
On to `Cc1cc(O)c2c(c1)C(=O)c1cc(O)cc(O)c1C2=O`, for which the outcome in assay [1], in [2], in assay [3], in assay [4], in assay [7] and in assay [9] was inactive. Besides, the AC50 in assay [5] is 0.602 µM (active); in assay [6], 19.3 µM (active); in assay [8], 26.2 µM (active).
With `OCC=Cc1ccccc1`, the result in assay [1], in assay [2], in assay [3], in assay [4], in assay [10] and in [6] was inactive. Also, the outcome in assay [7], in assay [8] and in assay [9] was inactive.
Turning to `ClCCOCCOCCCl`, the outcome in assay [1], in assay [2], in assay [3], in [4], in assay [5] and in assay [6] was inactive. For the same compound, the call in assay [7] and in assay [8] was inactive.
With `FC(F)(F)c1ccc(Cl)c(Cl)c1`, the result in [1], in assay [2], in [3], in assay [4], in assay [5] and in [6] was inactive. In addition, the outcome in assay [7], in assay [8] and in [9] was inactive.
With `C=CC(=O)OCCCCCC`, the call in assay [1], in assay [2], in assay [3], in assay [4], in [6] and in assay [7] was inactive. Besides, the compound was called inactive in assay [8] and in [9].
For `CC(=O)OC(C)(C)C`, the compound was called inactive in [1], in assay [2], in assay [3], in [4], in assay [5] and in [6]. Also, the compound was classed as inactive in [7], in assay [8] and in assay [9].
As to `CCC(=O)OC/C=C(\C)CCC=C(C)C`, the call in assay [1], in assay [2], in assay [3], in assay [4], in assay [5] and in assay [6] was inactive. The outcome in [7], in assay [8] and in assay [9] was inactive.
Consider `c1ccc(Cc2ccccc2)cc1`, for which the result in assay [1], in assay [2], in assay [3], in assay [4], in [6] and in assay [7] was inactive. In addition, the result in assay [8] and in assay [9] was inactive. The AC50 in assay [5] was 100 µM (active).
Regarding `c1ccc(Sc2ccccc2)cc1`, the compound was called inactive in assay [1], in assay [2], in [3], in assay [4], in assay [6] and in assay [7]. The result in [8] and in [9] was inactive. In addition, in [5], the AC50 was 63.5 µM (active).
In the case of `CCO[Si](CC)(OCC)OCC`, the result in assay [1], in assay [2], in assay [4], in assay [10], in assay [5] and in [6] was inactive. Moreover, the result in assay [7], in assay [8] and in assay [9] was inactive.
